From PubChem BioAssay AID743320 (Broad Institute, 2014)
Measured potencies and affinities stand elsewhere. Active and inactive are the calls of the source.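 The calls were made as follows: active = signal drop whose fitted half-maximal potency is at most twice the top valid dose tested; inconclusive = flat curve inhibiting 30 to 70 percent, or a poor fit; inactive = the rest.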

Molecular target: Endoplasmic reticulum aminopeptidase 2 (Homo sapiens) (UniProt Q6P179)
Assay: inhibition of ERAP2 arginine-AMC cleavage – biochemical, fluorescence plate reader, cherry-picked, set 2, selectivity assay for selective ERAP1 modulator project, dose response (AID 743320)
Conditions: recombinant ERAP2, Arg-AMC fluorescence, 1 h; series mostly up to 11 µM

Endoplasmic reticulum aminopeptidase 2 (Homo sapiens), sequence (Q6P179 whole entry, looked up): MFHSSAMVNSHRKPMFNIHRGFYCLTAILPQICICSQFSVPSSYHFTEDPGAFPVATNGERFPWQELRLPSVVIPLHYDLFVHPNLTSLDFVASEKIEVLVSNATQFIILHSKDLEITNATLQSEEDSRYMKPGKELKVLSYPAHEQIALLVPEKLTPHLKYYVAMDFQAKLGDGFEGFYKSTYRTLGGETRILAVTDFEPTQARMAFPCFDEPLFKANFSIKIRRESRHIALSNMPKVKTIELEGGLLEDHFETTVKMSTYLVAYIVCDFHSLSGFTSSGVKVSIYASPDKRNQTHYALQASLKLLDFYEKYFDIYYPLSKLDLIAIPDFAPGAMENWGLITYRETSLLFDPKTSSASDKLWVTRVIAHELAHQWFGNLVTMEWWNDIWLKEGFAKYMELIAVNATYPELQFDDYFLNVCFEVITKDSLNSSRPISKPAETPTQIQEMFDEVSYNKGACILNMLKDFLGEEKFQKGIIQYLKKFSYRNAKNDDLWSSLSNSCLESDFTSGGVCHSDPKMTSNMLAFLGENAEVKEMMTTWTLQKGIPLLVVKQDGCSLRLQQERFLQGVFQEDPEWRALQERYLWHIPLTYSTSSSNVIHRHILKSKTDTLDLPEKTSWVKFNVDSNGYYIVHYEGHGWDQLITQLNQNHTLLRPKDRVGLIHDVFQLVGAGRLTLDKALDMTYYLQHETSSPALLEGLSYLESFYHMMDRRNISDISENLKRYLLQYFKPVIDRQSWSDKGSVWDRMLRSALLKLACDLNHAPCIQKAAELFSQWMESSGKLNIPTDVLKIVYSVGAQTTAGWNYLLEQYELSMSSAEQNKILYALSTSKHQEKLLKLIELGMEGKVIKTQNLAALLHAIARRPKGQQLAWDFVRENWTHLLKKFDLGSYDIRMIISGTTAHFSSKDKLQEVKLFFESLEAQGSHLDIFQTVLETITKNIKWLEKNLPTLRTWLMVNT

With `CCN(CCCl)c1cc(CN(C)C)cc(NC(=O)c2ccc(C(=O)Nc3cc(CN(C)C)cc(N(CC)CCCl)c3)cc2)c1` as the compound, how does the outcome read?
The outcome was “inactive”.

For `N#Cc1c(N2CCNCC2)nc(-c2ccco2)c2c1CCCC2`, which outcome is on record?
Its outcome is “inactive”.

For `Cc1cc(=O)oc2cc(OCC(=O)N3CCN(C(C)c4ccccc4)CC3)c(Cl)cc12` (stereo not drawn), which outcome is on record?
Its outcome is “inactive”.
